Hits are enriched below; roughly 7.3% of the tested compounds scored in any of these assays.
ELG1 genotox = qHTS screen for small molecules that induce genotoxicity in human embryonic kidney (HEK293T) cells expressing luciferase-tagged ELG1 | HEK293T ELG1-luciferase reporter, luminescence, 16 h | Potency, µM (series often up to 46 µM), inactives show at the top dose activity change, positive = activation, actives largely listed as activators | actives 1.3% (n = 330,000); note: % of control where 0% means no effect; nearly all actives have a fitted effect of over 60% in size
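HEK293T cells expressing luciferase-tagged ELG1 were treated with compound or DMSO for 16 hr at 37°C. Luciferase activity was then read after 30 min with ONE-Glo at room temperature; rising signal flags genetic stress.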
NPC1 prom act = qHTS Assay for NPC1 Promoter Activators | Huh7 NPC1 promoter luciferase reporter, 24 h | Potency, µM (top dose mostly 9.22 µM), inactives show at the highest dose activation, actives largely listed as activators | actives 2.4% (n = 320,000) | AID 485313, 2010; note: % of control where 0% means no effect; nearly all actives have a fitted effect of over 60% in size
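Luciferase expression driven by the NPC1 promoter was measured in stably transfected Huh7 cells after a 24 h compound incubation, using a luciferase reagent and a luminescence read.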
SMN2 splice up = qHTS Assay for Enhancers of SMN2 Splice Variant Expression; HEK293 SMN2-luciferase splicing reporter, luminescence, 30-36 h; Potency, µM (highest dose often 46.1 µM), inactives show at the top dose activity change, positive = activation, usual class: activators; actives 2.8% (n = 210,000); AID 1458, 2008; note: % of control where 0% means no effect; nearly all actives have a fitted effect of over 55% in size
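HEK293 cells carry an SMN2 minigene-luciferase reporter in which exon 7 inclusion puts luciferase in frame. Cells were seeded at 2000 cells/well, attached for 10-12 hours, then exposed to compounds for 30-36 hours at 37C before ONE-Glo luminescence.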
FLuc modulator = qHTS profiling assay for firefly luciferase inhibitor/activator using purifed enzyme and Km concentrations of substrates (counterscreen for miR-21 project); Potency, µM (titrated, usually from 57.5 µM), inactives show at the top dose activity change, negative = inhibition, most hits filed as inhibitors; actives 6.9% (n = 360,000); purified FLuc, Km substrates, luminescence inhibition; AID 588342, 2011; Luciferin 4-monooxygenase (Photinus pyralis), P08659;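 note: plate controls were vehicle for no effect and reference inhibitor for full effect; nearly all actives have a fitted effect of over 55% in size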
Target sequence (P08659 whole entry, looked up): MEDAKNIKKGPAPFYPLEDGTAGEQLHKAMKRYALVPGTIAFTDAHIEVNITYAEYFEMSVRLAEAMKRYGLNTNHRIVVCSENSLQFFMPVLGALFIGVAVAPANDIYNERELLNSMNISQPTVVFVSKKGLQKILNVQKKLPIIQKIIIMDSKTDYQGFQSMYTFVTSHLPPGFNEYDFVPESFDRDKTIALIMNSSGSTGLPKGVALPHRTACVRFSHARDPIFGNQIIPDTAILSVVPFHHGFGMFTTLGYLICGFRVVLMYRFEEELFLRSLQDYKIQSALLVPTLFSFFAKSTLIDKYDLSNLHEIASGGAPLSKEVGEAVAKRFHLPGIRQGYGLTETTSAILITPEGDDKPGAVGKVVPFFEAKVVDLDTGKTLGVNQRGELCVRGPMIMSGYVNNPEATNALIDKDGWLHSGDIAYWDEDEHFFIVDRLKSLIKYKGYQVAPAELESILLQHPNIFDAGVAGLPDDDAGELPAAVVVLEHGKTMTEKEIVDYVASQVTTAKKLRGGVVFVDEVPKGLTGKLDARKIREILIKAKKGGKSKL
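Purified P. pyralis luciferase (10nM final) with 10uM D-luciferin and 10uM ATP (Km levels) in 50mM Tris acetate pH 7.5, 10mM Mg acetate, 0.01% Tween-20, 0.05% BSA; qHTS 6-point titration, ~60 µM downward; luminescence read.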
Rab9 promoter act = qHTS Assay for Rab9 Promoter Activators | AID 485297, 2010 | actives 2.8% (n = 320,000) | Potency, µM (doses to about 9.22 µM), inactives show at the top dose activation, negative = inhibition, usual class: activators | Huh7 Rab9 promoter-luciferase reporter, luminescence, 24 h; note: % of control where 0% means no effect; nearly all actives have a fitted effect of over 60% in size
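Huh7 cells stably carrying Rab9 promoter–luciferase reporter, plated 1500 cells/well, compound added after 2 h and incubated 24 h at 37 °C; luciferase luminescence then read after 10 min with detection reagent.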
KinaseGlo FLuc = Counterscreen for Luciferase (Kinase-Glo TM) Inhibition | Potency, µM (titrated, usually from 38.3 µM), for the others: at the top dose activity change, negative = inhibition, hits mostly inhibitors | Luciferin 4-monooxygenase (Photuris pensylvanica), Q27757 | Kinase-Glo luciferase, ATP luminescence, 8 min | actives 0.28% (n = 200,000) | AID 1379, 2008; note: % is set by controls: 0 for no effect and ±100 for the full control effect; nearly all actives have a fitted effect of over 60% in size
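Compound is pinned into ATP-containing buffer (10 uM ATP, imidazole pH 7.2, 7 mM MgCl2). Kinase-Glo luciferase reagent is then added. Light output is recorded following an 8-min room-temperature incubation.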
Starred values were filed as active, the others as inactive; ? = inconclusive; . = no result given; [ ] = remark or other dose. Calls come from the whole dose curve; as a rule, active = well fitted curve in the direction sought with a large enough effect; inconclusive = small, poorly fitted or top-dose-only effect, or another doubt; inactive = no such curve, though single readings can be large; an effect the other way counts as inactive or inconclusive. Potency is the fitted concentration of half-maximal effect.

SMILES	ELG1 genotox	NPC1 prom act	SMN2 splice up	FLuc modulator	Rab9 promoter act	KinaseGlo FLuc
Cc1ccc(C(=O)Nc2cc3c(cc2Cl)OCCCO3)cc1	?	1.78µM*	11.2µM*	7.57µM*	2µM*	5.0%
O=C(NCCOc1ccc(F)cc1)c1ccccc1SCc1ccccc1	-6.5%	-7.2%	-44.2%	-1.2%	-2.5%	-1.1%
Cc1ccc(/C=c2/sc3n(c2=O)CCCN=3)o1	?	?	12.6µM*	15.1µM*	2.82µM*	-8.9%
Cn1c(SCC#N)nnc1-c1ccc2c(c1)OCO2	3.6%	-1.3%	-9.2%	0.2%	-2.9%	-3.7%
CC(=O)N1CCCN(Cc2cn(-c3cccc(C)c3)nc2-c2cccc(F)c2)CC1	-1.8%	-3.8%	.	16.9µM*	0.5%	.
COc1ccc(S(=O)(=O)Cc2ccc(C(=O)NC3CCCC3)o2)cc1	2.9%	-2.1%	2.3%	-0.3%	-6.7%	3.2%
Cc1cccc(C(=O)N2CCN(c3ccc([N+](=O)[O-])c(NCc4ccco4)c3)CC2)c1	-3.0%	-5.5%	-24.3%	0.0%	-13.0%	-1.2%
O=C(CSc1nc2ccccc2o1)NCC(=O)c1ccccc1	1.2%	1.7%	-11.9%	7.0%[2.3 µM]	11.9%	-2.3%
CCCNC(=O)C(=O)Nc1ccc(N(C)C)cc1	?	?	11.2µM*	13.5µM*	3.16µM*	2.1%
Cc1ccccc1CC(=O)Nc1ccc2c(c1)CCC2	9.2%	-0.6%	.	?	2.7%	.
Cc1cc(Cl)ccc1NC(=O)c1cc2ccccn2n1	.	.	.	4.78µM*	.	.
NC(=O)c1ccc(N2CCCCC2)c(N2C(=O)C3CC=CCC3C2=O)c1 (stereo unspecified)	-0.9%	0.8%	-4.7%	2.3%	-3.2%	-7.2%
CC(C)COC(=O)n1c(SCC(N)=O)nc2ccccc21	0.2%	-1.0%	.	0.4%	-3.2%	.
CCN(CC)c1ccc(NC(=O)Nc2cccc3ccccc23)cc1	15.9%	?	.	2.13µM*	18.2%	.
CCOc1nc(NCc2ccco2)nc(Nc2ccccc2F)n1	?	28.7%	7.08µM*	-16.9%	29.9%	-6.5%
Cc1cccc(NC(=O)CN2C(=O)NC(C)(c3ccc4ccccc4c3)C2=O)n1 (stereo unspecified)	-4.1%	-0.1%	.	0.2%	-1.3%	.
CC(C)(C)c1csc(NC(=O)c2ccc3nccnc3c2)n1	8.2%	2.51µM*	13.6%	8.49µM*	3.55µM*	-0.4%
CCOc1ccc2nc(N3CCOCC3)nc(C)c2c1	9.2µM*	3.98µM*	2.82µM*	10.7µM*	?	-1.7%
CS(=O)(=O)c1ccc(-c2csc(N3CCC(C(N)=O)CC3)n2)cc1	.	.	.	-8.8%	.	.
CCCCCC/C=C\CCCCCCCc1cccc(O)c1C(=O)O	.	.	5.7%	.	.	-4.1%
O=C(Nc1ccc(S(=O)(=O)Nc2nccs2)cc1)c1cccc(F)c1	-3.8%	-0.2%	.	-2.3%	0.2%	.
O=C(CC(C(=O)O)c1ccccc1)c1cccs1 (stereo unspecified)	-1.7%	-0.5%	.	3.3%	7.8%	.
CN1CCN(/N=C/c2ccc(-c3ccccc3)cc2)CC1	8.7%	3.55µM*	?	19µM*	?	-5.5%
Cc1cccc(NC(=O)COc2ccc(Br)cc2/C=N/O)c1	?	3.98µM*	17.8µM*	5.36µM*	3.98µM*	-1.3%
COc1cccc(C(=O)NC(=O)Nc2cc(C)on2)c1	?	?	11.2µM*	?	1.58µM*	-0.7%
SMILES	ELG1 genotox	NPC1 prom act	SMN2 splice up	FLuc modulator	Rab9 promoter act	KinaseGlo FLuc
c1ccc(OCCCc2nc(-c3ccncc3)no2)cc1	2.2%	-2.1%	13.5%	1.0%	-0.3%	1.9%
CCOC(=O)N1CCN(C(=O)CCSc2ccc(C)cc2)CC1	6.3%	7.9%	12.2%	-2.9%	10.2%	-0.8%
Cc1ccc(-n2c(C)cc(-c3csc(N)n3)c2C)cc1	2.0%	8.6%	-0.2%	10.7µM*	-0.3%	-4.5%
Cc1ccc(C(=O)Nc2nc(C(C)(C)C)cs2)s1	4.61µM*	?	-4.7%	5.36µM*	3.16µM*	15.5%
Cc1ccccc1-n1c(C)cc(/C=C(\C#N)C(=O)NCC2CCCO2)c1C (stereo unspecified)	10.3µM*	-0.2%	-6.5%	0.953µM*	?	-1.9%
COC(=O)c1nn(-c2ccc3c(c2)OCO3)cc1O	?	?	?	10.7µM*	19.9%	?
O=C(Nc1nnc(C2CC2)s1)c1cccs1	?	2.82µM*	.	?	3.16µM*	.
C=CCNC(=O)c1ccc2nc(-c3ccccc3)c(-c3ccccc3)nc2c1	-5.9%	-4.3%	-9.2%	-1.4%	-5.0%	-2.9%
COc1ccc2nc(-c3ccc(N)cc3)[nH]c2c1	?	?	?	3.79µM*	24.4%	10µM*
COc1ccc2c(C)nc(Nc3nc(C)c(C)c(=O)[nH]3)nc2c1	?	?	3.5%	9.53µM*	?	-5.9%
COc1cc(NC(=S)N2CCN(C/C=C/c3ccccc3)CC2)cc(OC)c1	-3.9%	-0.6%	13.3%	0.8%	-3.0%	2.1%
CCOC(=O)c1ccc(Nc2nnc(C)c3ccccc23)cc1	3.0%	20.4%	.	16.9µM*	10.1%	.
O=C(c1cc(N2CCOCC2)c(F)cc1[N+](=O)[O-])N1CCOCC1	1.8%	-1.1%	.	-2.7%	-3.5%	.
C/C(=N\Nc1nc(C)cc(-c2ccccc2)n1)c1ccc(F)cc1	-2.7%	1.4%	.	?	-1.2%	.
Cc1nc2cc(NC(=O)CCS(=O)(=O)c3ccccc3)ccc2s1	?	2µM*	10µM*	9.53µM*	1.41µM*	1.2%
Cc1ccc(CN(CC(=O)NC2CCCC2)C(=O)CSc2nnc(COc3ccccc3)o2)cc1	7.5%	-9.2%	0.6%	-1.8%	-1.2%	-1.0%
CCC(=O)NC(=S)Nc1cccc(NC(=O)CC)c1	1.4%	-3.3%	0.8%	13.9%	-9.4%	-2.6%
O=C(/C=C/c1cccs1)Nc1nncs1	8.2%	?	.	16.9µM*	?	.
